Results from PubChem BioAssay.
Activity calls are given as the source filed them. Unless noted, the rule behind the calls is not given here.

Key:
[1] = resazurin metabolic signal in HepG2 cells – cell-based, resazurin fluorescence, 24 h, PK04 Diversity Set, profiling panel (AID 1172); conditions: HepG2 viability, higher = more signal; note: test concentration not given here
[2] = budding yeast growth changes without added modifier – OD600, strain BY4716, 24 h, basal condition, primary screen (AID 1173); conditions: S. cerevisiae BY4716 growth, OD600, 24 h; higher = more signal, called active from +8 up or from −8 down
[3] = viability profiling in MM1S myeloma cells – cell-based, resazurin fluorescence, basal, 24 h, PK04 Diversity Set, profiling panel (AID 1174); conditions: higher = more signal, called active from +8 up or from −8 down;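 note: MM1S multiple myeloma cell line; test concentration not given here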
[4] = molecular target: Dihydroorotate dehydrogenase (quinone), mitochondrial (Plasmodium falciparum (isolate 3D7)) (UniProt Q08210); experiment: inhibition of P. falciparum DHODH – biochemical, C-terminal His tag, absorbance 600 nm, primary screen (AID 1175); conditions: PfDHODH enzyme, DCIP absorbance 600 nm; higher = more signal, called active from +8 up or from −8 down;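 note: recombinant parasite enzyme with a five histidine tag at its C terminus; test concentration not given here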
[5] = inhibition of PAO1 biofilm formation – strain PAO1, LB-PBS medium, absorbance 600 nm, primary screen (AID 1176); note: test concentration not given here; conditions: P. aeruginosa PAO1 growth/biofilm, A600, 12 h; higher = more signal
[6] = growth modulation of vineyard yeast isolate – strain RM11-1a, OD600, basal, 24 h, primary screen (AID 1177);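 note: cultures grown under basal conditions with no added stressor; test concentration not given here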; conditions: S. cerevisiae RM11-1a growth, OD600, 24 h; higher = more signal, called active from +8 up or from −8 down
[7] = growth of efflux-deficient E. coli DRC39 – strain DRC39, OD650, 24 h, E. coli filamentation inducers, primary screen (AID 1178);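 note: growth measured as culture turbidity by optical density at 650 nm; test concentration not given here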; conditions: E. coli DRC39 acrAB, higher = more signal, called active from +8 up or from −8 down
[8] = growth of efflux-deficient E. coli DRC39 – strain DRC39, OD650, 48 h, E. coli filamentation inducers, primary screen (AID 1179);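 note: screen aims at cell division blockers that make cells filament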; conditions: E. coli DRC39 delta-acrAB growth, higher = more signal, called active from +8 up or from −8 down
[9] = viability profiling in RPMI8226 myeloma cells – cell-based, resazurin fluorescence, basal, 24 h, PK04 Diversity Set, profiling panel (AID 1180); conditions: higher = more signal;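 note: RPMI8826 multiple myeloma cell line at 5000 cells per well; test concentration not given here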
[10] = molecular target: E3 ubiquitin-protein ligase XIAP (Homo sapiens) (UniProt P98170); experiment: small molecules binding XIAP protein – biophysical, small-molecule microarray, fluorescence 635 nm, primary screen (AID 1181); conditions: higher = more signal;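 note: score merges 667 nm emission and signal to noise over triplicate slides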
Sequence of E3 ubiquitin-protein ligase XIAP (Homo sapiens) (P98170 whole entry, looked up): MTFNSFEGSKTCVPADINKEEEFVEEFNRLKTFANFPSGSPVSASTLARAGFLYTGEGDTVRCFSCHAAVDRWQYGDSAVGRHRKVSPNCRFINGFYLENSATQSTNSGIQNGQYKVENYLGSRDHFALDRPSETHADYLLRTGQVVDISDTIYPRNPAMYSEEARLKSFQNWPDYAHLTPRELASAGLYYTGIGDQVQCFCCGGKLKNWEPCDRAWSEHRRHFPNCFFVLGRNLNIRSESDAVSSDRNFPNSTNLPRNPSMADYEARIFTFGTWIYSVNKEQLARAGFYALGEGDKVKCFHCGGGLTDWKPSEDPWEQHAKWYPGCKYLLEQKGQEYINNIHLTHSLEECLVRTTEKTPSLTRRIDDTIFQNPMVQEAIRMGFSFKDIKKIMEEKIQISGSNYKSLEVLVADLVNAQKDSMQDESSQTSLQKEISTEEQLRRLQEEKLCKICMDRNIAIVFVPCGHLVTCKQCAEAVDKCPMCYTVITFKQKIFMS

Sequence of Dihydroorotate dehydrogenase (quinone), mitochondrial (Plasmodium falciparum (isolate 3D7)) (Q08210 whole entry, looked up): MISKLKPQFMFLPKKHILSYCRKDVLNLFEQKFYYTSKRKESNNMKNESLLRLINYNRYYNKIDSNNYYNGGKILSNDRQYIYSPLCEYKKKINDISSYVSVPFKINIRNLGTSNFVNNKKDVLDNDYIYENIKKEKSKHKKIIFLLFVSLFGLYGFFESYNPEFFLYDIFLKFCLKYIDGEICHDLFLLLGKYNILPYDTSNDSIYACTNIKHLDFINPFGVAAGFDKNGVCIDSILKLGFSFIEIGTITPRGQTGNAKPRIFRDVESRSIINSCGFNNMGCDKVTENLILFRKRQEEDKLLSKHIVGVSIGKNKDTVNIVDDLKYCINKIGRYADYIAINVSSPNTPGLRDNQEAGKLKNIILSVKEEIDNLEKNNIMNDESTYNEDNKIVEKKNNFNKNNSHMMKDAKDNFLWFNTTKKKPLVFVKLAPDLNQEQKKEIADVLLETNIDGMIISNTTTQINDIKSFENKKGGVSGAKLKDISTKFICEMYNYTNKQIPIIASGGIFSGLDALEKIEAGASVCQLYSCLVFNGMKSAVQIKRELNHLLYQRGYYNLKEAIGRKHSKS

| SMILES | z-score [1] | z-score [2] | z-score [3] | composite z-score [4] | z-score [5] | z-score [6] | z-score [7] | z-score [8] | z-score [9] | composite z-score [10] |
| --- | --- | --- | --- | --- | --- | --- | --- | --- | --- | --- |
| CN(C)CCCNC(=O)[C@@]1(C)c2ccccc2C(=O)N(Cc2cc(F)cc(C(F)(F)F)c2)[C@H]1c1ccc(CO)cc1 | 0.101 | -0.84 (inactive) | 0.079 (inactive) | -0.478 (inactive) | 0.264 (inactive) | -1.11 (inactive) | 0.706 (inactive) | -0.175 (inactive) | -0.406 | -0.0079 |
| CCOC(=O)C[C@H]1[C@H](OC(=O)c2cc3ccccc3oc2=O)[C@@H](NC(=O)C2CCCCC2)c2cc(OCCCO)ccc2N1C(=O)c1ccccc1 | -0.687 | -0.797 (inactive) | 0.0797 (inactive) | -2.85 (inactive) | -0.259 (inactive) | -0.403 (inactive) | 1.65 (inactive) | 0.612 (inactive) | 0.285 | -0.214 |
| COc1cc2c(cc1OC)CN(C(=O)[C@H]1[C@@H]3C(=O)O[C@@H](c4ccccc4)[C@@H](c4ccccc4)N3[C@@H](c3ccc(O)cc3)[C@]13C(=O)Nc1ccc(C#CCNC(N)=O)cc13)CC2 | 0.543 | 0.16 (inactive) | 0.187 (inactive) | -2.16 (inactive) | 0.305 (inactive) | 0.0092 (inactive) | 0.537 (inactive) | 0.0455 (inactive) | 0.592 | -0.202 |
| C=C(COC)/C(=C/C[C@@H](OC(C)=O)c1ccc(CO)o1)c1cnc2ccccc2c1 | -0.956 | -0.677 (inactive) | 0.915 (inactive) | -8.64 (active) | 0.579 (inactive) | 0.704 (inactive) | 0.685 (inactive) | -0.0551 (inactive) | 0.47 | 0.0225 |
| CC(C)(C)OC(=O)CC[C@]1(C(=O)O)N=C(c2ccc(OCCCO)cc2)O[C@H]1c1ccccc1N=[N+]=[N-] | 0.144 | -0.278 (inactive) | -1.32 (inactive) | -0.533 (inactive) | 0.286 (inactive) | -0.715 (inactive) | 0.0508 (inactive) | 0.49 (inactive) | 0.056 | 0.0989 |
| C=CCN1C(=O)[C@@]2(O[C@@H](CCO)[C@H]([Si](C)(C)c3ccc(OC)cc3)[C@H]2C)c2cc(NC(=O)c3ccc(OC)cc3)ccc21 | -2.49 | -1.77 (inactive) | -3.52 (inactive) | -1.21 (inactive) | 1.53 (inactive) | 1.69 (inactive) | 1.22 (inactive) | 0.586 (inactive) | -4.92 | -0.154 |
| C=CCOC(=O)[C@@H]1[C@H]2C(=O)O[C@H](c3ccccc3)[C@H](c3ccccc3)N2[C@H](c2ccc(OCCOC(=O)[C@@H]3C[C@@H]4C(=O)N5CCC[C@H]5C(=O)N4[C@@H]3c3ccc(O)cc3)cc2)[C@@]12C(=O)Nc1ccc(I)cc12 | 0.339 | 0.155 (inactive) | -0.446 (inactive) | -0.326 (inactive) | 2.65 (inactive) | -0.468 (inactive) | 0.65 (inactive) | 1.72 (inactive) | 1.28 | -0.059 |
| C=CCOC(=O)[C@H]1[C@@H]2C(=O)O[C@@H](c3ccccc3)[C@@H](c3ccccc3)N2[C@@H](c2ccc(OCCOC(=O)[C@@H]3C[C@@H]4C(=O)N5CCC[C@H]5C(=O)N4[C@@H]3c3cccc(OCCO)c3)cc2)[C@]12C(=O)Nc1ccccc12 | -1 | 1.15 (inactive) | 0.0098 (inactive) | 0.613 (inactive) | 2.06 (inactive) | 1.76 (inactive) | -0.701 (inactive) | -1.5 (inactive) | -0.0769 | -0.22 |
| COCCOC(=O)N1C(=O)[C@@]2(c3cc(C#CCCO)ccc31)[C@H](C(=O)Nc1nc3ccccc3s1)[C@H]1C(=O)O[C@H](c3ccccc3)[C@H](c3ccccc3)N1[C@@H]2c1ccc(OCCO)cc1 | 1.04 | 1.96 (inactive) | -0.922 (inactive) | -0.944 (inactive) | 2.84 (inactive) | 2.33 (inactive) | 0.348 (inactive) | 0.215 (inactive) | -1.66 | 0.154 |
| O=C1C2C=CC(C(O)c3c(F)cccc3Cl)N(Nc3ccccc3)C2C(=O)N1c1ccccc1 (stereo not given) | 0.947 | -1.48 (inactive) | -0.478 (inactive) | 0.693 (inactive) | -0.131 (inactive) | -0.679 (inactive) | 0.302 (inactive) | 1.28 (inactive) | 0.284 | 0.0975 |
| CC(C)(C)C(=O)N[C@@H](c1ccc(Cl)cc1)[C@]1(C)C[C@H]1C1CCCCC1 | -0.608 | -0.507 (inactive) | -0.385 (inactive) | -0.554 (inactive) | 1.03 (inactive) | 0.473 (inactive) | -0.196 (inactive) | -0.27 (inactive) | -0.231 | 0.261 |
